Measurements reported in PubChem BioAssay (NCATS).
Results filed as inconclusive are left out. Activity calls are given as the source filed them. Calls come from the whole dose curve; as a rule, active = well fitted curve in the direction sought with a large enough effect; inconclusive = small, poorly fitted or top-dose-only effect, or another doubt; inactive = no such curve, though single readings can be large; an effect the other way counts as inactive or inconclusive.

Columns and labels:
[1] = molecular target: Protein phosphatase 1D (Homo sapiens) (UniProt O15297); test: RapidFire Mass Spectrometry qHTS Assay for Modulators of WT P53-Induced Phosphatase 1 (WIP1) (AID 1347424);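 note: amount of dephosphorylated VEPPL-S-QETFS peptide product formed by WIP1; series mostly up to about 63 µM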
Summary of the method: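 RapidFire mass spectrometry measured dephosphorylated peptide after 5 min room-temperature reaction of 2 uM VEPPL-pS-QETFS with 10 nM WIP1 (50 mM Tris-HCl pH 7.5, 30 mM MgCl2, 0.1 mM EGTA, BSA), following 1 hr compound preincubation; 1 uM isotope-labelled product standard.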

[2] = molecular target: Protein phosphatase 1D (Homo sapiens) (UniProt O15297); test: Rhodamine-PBP qHTS Assay for Modulators of WT P53-Induced Phosphatase 1 (WIP1) (AID 1347425)
Summary of the method: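 Steps: enzyme with Rh-PBP sensor and compounds, room-temperature incubation of 1 hr, baseline read, addition of VEPPL-pS-QETFS (10 uM final), kinetic fluorescence reads at 525/598 nm. Activity equals final minus baseline signal.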

[3] = Primary qHTS for inhibitors of La Crosse Virus (LACV) - induced cell death in SH-SY5Y cells (AID 1508616);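 note: top concentration of the series differs between compounds; higher means more rescue of cells from virus-induced death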
Summary of the method: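 Cytopathicity rescue screen: compounds pinned onto SH-SY5Y cells, which are then infected with LACV (MOI 0.01) and held 6 days at 37C. Percent activity is scaled between infected DMSO control and uninfected DMSO control.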

[4] = molecular target: Calcium and integrin-binding protein 1 (Homo sapiens) (UniProt Q99828); test: Primary qHTS for Identification of Calcium Integrin Binding Protein 1 (CIB1) Competitor (AID 1508620);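 note: GST tagged CIB1 binding a fluorescein labelled alphaIIb integrin peptide tracer; top concentration of the series differs between compounds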
Summary of the method: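 CIB1-GST (1 uM final) and compound incubated 15 min at room temperature before adding FITC-alphaIIb peptide tracer (100 nM final). Competition for binding read by fluorescence polarization (ex 480, em 540) after another 15 min at room temperature.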

Measured: Potency

Sequence of Protein phosphatase 1D (Homo sapiens) (O15297 whole entry, looked up): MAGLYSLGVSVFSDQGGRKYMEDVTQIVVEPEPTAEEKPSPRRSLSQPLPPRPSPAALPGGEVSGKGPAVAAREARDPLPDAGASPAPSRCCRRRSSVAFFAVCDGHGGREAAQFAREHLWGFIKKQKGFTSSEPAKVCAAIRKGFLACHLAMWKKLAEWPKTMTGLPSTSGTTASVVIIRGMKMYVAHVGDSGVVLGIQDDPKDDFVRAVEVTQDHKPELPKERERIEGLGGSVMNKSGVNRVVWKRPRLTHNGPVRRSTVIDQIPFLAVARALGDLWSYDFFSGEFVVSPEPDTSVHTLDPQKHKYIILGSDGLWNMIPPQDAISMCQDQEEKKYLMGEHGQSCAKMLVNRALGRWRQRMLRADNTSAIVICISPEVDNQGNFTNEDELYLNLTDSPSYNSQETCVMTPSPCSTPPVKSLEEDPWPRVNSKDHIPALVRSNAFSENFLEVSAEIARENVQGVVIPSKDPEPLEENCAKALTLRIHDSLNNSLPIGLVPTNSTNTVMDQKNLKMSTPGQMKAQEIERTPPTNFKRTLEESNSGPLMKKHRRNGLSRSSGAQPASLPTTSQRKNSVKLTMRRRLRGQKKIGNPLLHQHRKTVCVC
Sequence of Calcium and integrin-binding protein 1 (Homo sapiens) (Q99828 whole entry, looked up): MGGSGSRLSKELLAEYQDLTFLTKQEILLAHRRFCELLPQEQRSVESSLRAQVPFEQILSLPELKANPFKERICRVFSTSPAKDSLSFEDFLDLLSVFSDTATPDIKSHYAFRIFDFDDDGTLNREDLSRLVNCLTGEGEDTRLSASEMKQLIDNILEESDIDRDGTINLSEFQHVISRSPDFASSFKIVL

O=C1[C@H](CC[C@H](O)c2ccc(F)cc2)[C@@H](c2ccc(O)cc2)N1c1ccc(F)cc1
inactive: all assays above

O=C(Nc1ccccc1)OCC(CN1CCCCC1)OC(=O)Nc1ccccc1 (configuration not stated)
inactive: all assays above

NS(=O)(=O)Cc1noc2ccccc12
inactive: all assays above

CCN(CC)CCNc1ccc(CO)c2sc3ccccc3c(=O)c12
inactive: all assays above

O=C(CCCN1CC=C(n2c(=O)[nH]c3ccccc32)CC1)c1ccc(F)cc1
inactive: all assays above

CN(Cc1ccc(C(C)(C)C)cc1)Cc1cccc2ccccc12
inactive: all assays above

Cc1ccccc1OCC(O)CO (configuration not stated)
inactive: all assays above

N/C(=N\N=C\c1ccc(Cl)cc1)N/N=C/c1ccc(Cl)cc1
inactive: all assays above

CCOc1ccccc1OCCN[C@H](C)Cc1ccc(OC)c(S(N)(=O)=O)c1
inactive: all assays above

CCCN(CCC)S(=O)(=O)c1ccc(C(=O)O)cc1
inactive: all assays above

CCCN(CCc1cccs1)[C@H]1CCc2c(O)cccc2C1
inactive: all assays above

COc1ccc(-c2cc(C(F)F)nn2-c2ccc(S(N)(=O)=O)cc2)cc1F
inactive: all assays above

O=C(O)CCNC(=O)c1ccccc1
inactive: all assays above
